Bioassay records: PubChem BioAssay, several laboratories
Only some compounds are listed: those with a hit (about 3.6% of all), similar ones and a draw of the others.
Autofluor counter: counter-screen for toxin protease inhibitors: compound fluorescence; compound autofluorescence counterscreen, microsphere flow cytometry; active compounds read high; fluorescence intensity (concentration not given with the values); 360,000 tested, 3.1% active; in the data active means fluorescence intensity above about 16000; inconclusive means no clear call, values can overlap the other calls
BoNT-F LC inh: BoNT F light chain protease inhibition. Multiplex microsphere protease cleavage assay, flow cytometry. inhibition, % at 10 µM. 360,000 tested, 0.22% active; in the data active means inhibition above about 35%, passing the limit was not always enough; inconclusive means no clear call, values can overlap the other calls; further: plate controls were buffer without enzyme for full effect and enzyme alone for no effect
Anthrax LF inh2: blocks Bacillus anthracis lethal factor protease | 360,000 tested, 0.12% active | multiplex microsphere protease cleavage assay, LF | AID 588501 | P15917 | inhibition, % at 10 µM; further: plate controls were buffer without enzyme for full effect and enzyme alone for no effect
BoNT A protease: BoNT A light chain protease inhibition. multiplex microsphere protease substrate cleavage, flow cytometry. inhibition, % at 10 µM. 360,000 tested, 0.17% active. AID 588499; further: plate controls were buffer without enzyme for full effect and enzyme alone for no effect
MazF activator: increases E. coli MazEF RNase cleavage of RNA | P0AE70 | FAM/BHQ RNA-DNA oligo cleavage fluorescence, 5 h | activation, % at 20 µM | 350,000 tested, 0.32% active | AID 504720; in the data active means activation above about 50%
Target sequence (P0AE70 whole entry, looked up): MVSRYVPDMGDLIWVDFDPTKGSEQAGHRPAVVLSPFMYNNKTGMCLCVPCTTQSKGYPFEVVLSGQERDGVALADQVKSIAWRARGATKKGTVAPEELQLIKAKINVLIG
* = called active by the depositor; ? = inconclusive; · = no result given; ! = not confirmed by another sample. Unless noted, no stated cut-off is given here; in the data, active means inhibition above about 30%; inconclusive means no clear call, values can overlap the other calls; inactive means below that.

SMILES	Autofluor counter	BoNT-F LC inh	Anthrax LF inh2	BoNT A protease	MazF activator
CC(c1ccccc1)N1CCn2c(nc3cc(NC(=O)NC4CCCCC4)ccc32)C1 (configuration not stated)	19391*	-22	-6	13	11
O=C(N/C=N/OCc1ccc(Cl)cc1Cl)NOCc1c(Cl)cccc1Cl	2841	0	-2	0	80*
Cc1cccc(NC(=O)CNC(=O)c2ccc3nc[nH]c3c2)c1C	6588	-20	7	-10	-1
CCCNc1c(N)n(-c2ccccc2)c(=O)[nH]c1=O	21763*	8	-4	?	-8
CCOc1nc(C)ccc1-c1noc(-c2ccco2)n1	20107*	2	-2	2	6
CC1(C(=O)NC2CCc3ccccc32)CCN1CCc1ccccc1 (configuration not stated)	3480	-4	-9	0	·
CCN1C(=O)CSc2ccc(C(=O)NC3CCCCC3)cc21	20222*	-1	-2	0	0
CS(=O)(=O)N(CC(=O)N1CCN(c2ccc(F)cc2)CC1)c1ccc(F)c(Cl)c1	24225*	-4	-4	?	-19
N#C/C(=C/C1=C(N2CCOCC2)C(=C/c2ccccc2)/CC1)C(=O)Nc1ccccc1F	4859	5	1	6	-139
CCCCSc1nnc(-c2cc(Br)ccc2N)c(=O)[nH]1	20791*	1	-3	?	-3
CCN(CC(=O)NC1CCS(=O)(=O)C1)S(=O)(=O)c1cc(C)ccc1C (configuration not stated)	·	·	·	·	2
O=[N+]([O-])c1ccc(S(=O)(=O)Nc2ccc(-c3ccccc3)cc2)cc1	3498	-12	-3	-1	-15
C=CCNc1ccccc1S(=O)(=O)NCc1ccccc1	2907	5	3	0	-1
Cc1cc(NC(=O)CSc2nnc(CNc3ccc(F)cc3)n2C2CCCCC2)no1	23158*	1	-2	0	-4
CCOC(=O)N1CCC(NC(=O)c2sc(-n3cccc3)nc2C)CC1	2871	-4	2	0	6
Brc1cccc(-c2nc3cccnc3nc2-c2cccc(Br)c2)c1	4003	7	-13	-2	16
NS(=O)(=O)c1ccc(CNC(=O)C23CC4CC(CC(C4)C2)C3)cc1	3115	-3	-3	0	1
CCCNC(=O)CSc1nc(-c2cccs2)cc(C(F)(F)F)n1	2647	7	-2	1	5
CN1CCc2c(sc3c2C(=O)NC(c2cn(Cc4ccccc4)c4ccccc24)N3)C1 (configuration not stated)	20205*	-11	16	11	-57
Fc1ccc(Nc2nc(NCc3cccs3)nc3ccsc23)cc1	4011	-7	-2	0	·
COc1ccc(CN(C)C(=O)COC(=O)c2cc([N+](=O)[O-])ccc2N2CCCC2)c(OC)c1OC	3126	-6	1	0	5
CNC(=S)NNC(=O)c1cccn(Cc2cccc(Cl)c2)c1=O	24235*	-3	0	-2	-3
C=CCN1C(=O)c2cccc3c(N4CCCCC4)ccc(c23)C1=O	6017	14	15	30*	-6
CC(NC(=O)CSc1nc2ccccc2c(=O)[nH]1)c1ccccc1 (configuration not stated)	2742	4	2	0	10
CCN(CC)C(=O)CSc1nc(-c2cccs2)cc(-c2cccs2)c1C#N	3793	-4	2	13	-3
SMILES	Autofluor counter	BoNT-F LC inh	Anthrax LF inh2	BoNT A protease	MazF activator
CCN1CCc2c(sc(NC(=O)Cc3ccccc3)c2C(N)=O)C1	6873	-5	-1	-1	10
Cn1c(=O)c2c(nc(N3CCCCC3)n2CCSc2nc3ccccc3s2)n(C)c1=O	16274*	-4	0	0	-8
Cc1ccc(Cc2nc(-c3cccnc3)no2)cc1	1981	1	0	0	10
O=C(NCc1ccco1)c1ccc2c(c1)N(Cc1ccccc1)C(=O)CS2	25027*	-9	-2	-6	3
O=S(Cc1ccc(Cl)cc1)CC(O)(c1ccccc1)c1ccccc1 (configuration not stated)	10823	-1	11	-1	1
COc1ccc2nc(SC)c(C#N)cc2c1	4380	-3	2	0	-7
CCC(=O)NC1(C(F)(F)F)C(=O)Nc2c1c(=O)n(C)c(=O)n2C (configuration not stated)	23514*	0	-2	0	-2
COc1ccc(CN(C(=O)Cc2c[nH]c3ccccc23)C(C(=O)NC2CCCCC2)c2ccc(C)o2)cc1 (configuration not stated)	27158*	-9	-6	-6	4
COc1ccc(CN/C=C2\CCCCC2=O)cc1	22197*	-4	1	?	2
CCCn1c(=O)c(C(=O)c2ccccc2)nc2ccccc21	15413	6	2	3	2
O=C1N/C(=N\N=C\c2cccnc2)SC1Cc1ccc(SC(F)F)cc1 (configuration not stated)	·	·	·	·	-4
CC(C)N(C)c1ncnc2c1ncn2[C@H]1CN(Cc2ccc(-c3ccccc3)cc2)C[C@@H](CO)O1	3902	-24	-9	-2	·
O=C(COc1ccccc1)NC(Cc1c[nH]c2ccccc12)C(=O)O (configuration not stated)	16391*	0	-5	0	-1
CN(C)c1ccc(-n2cccc2/C=C/[N+](=O)[O-])cc1	3705	-2	9	3	-12
Cc1cc(Cl)ccc1NC(=O)CCCN1C(=O)CCC1=O	11642	-6	-1	0	2
Cc1ccc(CCNC(=O)c2ccc(CS(=O)(=O)Cc3ccccc3F)o2)cc1	23305*	2	-2	2	-8
CCN(CC)c1ccc(/C=N/c2sc3c(c2C#N)C2CCN3CC2)c(O)c1	22519*	24	14	18	-419
CC1(C)Cc2c(sc3nc(-c4cc5ccccc5o4)n(N)c(=O)c23)CO1	21859*	4	-1	?	9
CN1CCN(S(=O)(=O)c2ccc(-c3ccccc3)cc2)CC1	22073*	3	2	1	-7
COCCCN1C(=O)c2ccc(C(=O)Nc3cccc(OC)c3)cc2C1=O	·	·	·	·	2
C=CCn1c(O)c(C(CC)=Nc2ccccc2NC(=O)CC)c(=O)[nH]c1=O	20357*	1	-3	?	0
Cc1cc(NS(=O)(=O)c2ccc(NC(=O)Nc3cccc(Cl)c3)cc2)no1	9992	-1	-8	0	5
CN(C[C@H](CC1CCCCC1)N(C[C@H](Cc1ccccc1)N(CCc1ccccc1)N=O)N=O)N=O	3818	-4	-5	-1	-2
COc1cc(C(=O)N(Cc2cccc(Cl)c2)C2CCS(=O)(=O)C2)cc(OC)c1OC (configuration not stated)	8102	7	2	1	-2
COc1ccc(C(=O)NN2CCCCC2)cc1OC	22220*	2	2	?	1
